Assay results from PubChem BioAssay AID1159580 (chemical genetic matrix, 2015).
Several values for one entry are separate records, joined by “and”; a condition that tells them apart may be missing. Equal entries are not always repeated. Screen size: about 5,500 compounds; about 2,000 (36%) were called active. Inconclusive results (about 18%) are left out. Some of the results follow. Unmarked numbers belong to inactive results. Cut-off read from the data, not from the text of the source: active = normalized growth mostly below about 0.91 (no sharp cut-off); inconclusive = no clear call, values can overlap the other calls; inactive = mostly above about 0.92.

Experiment: chemical genetic growth profiling, strain panel (AID 1159580);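 note: tested at 20 µM; growth read once vehicle control cultures reached saturation at 30 °C; 1 = growth at the plate median or of vehicle wells; lower values mean less growth of the strain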
Conditions: growth OD
[1] = S. cerevisiae deletion strains, locus YPL241C, strain CIN2, active compounds read low

In the case of Oc1c(Cl)c(Cl)c(Cl)c(Cl)c1Cl, the normalized growth (S. cerevisiae deletion strains, locus YAL013W, strain DEP1, active compounds read low) is reported as 0.885 (active), the normalized growth (S. cerevisiae deletion strains, locus YBR021W, strain FUR4, active compounds read low) is reported as 0.636 (active) and the normalized growth (S. cerevisiae deletion strains, locus YBR229C, strain ROT2, active compounds read low) is reported as 0.845 (active). The normalized growth (S. cerevisiae deletion strains, locus YCL029C, strain bik1, active compounds read low) was 0.672 (active), the normalized growth (S. cerevisiae deletion strains, locus YDL035C, strain GPR1, active compounds read low) was 0.834 (active) and the normalized growth (S. cerevisiae deletion strains, locus YDL074C, strain BRE1, active compounds read low) was 0.704 (active). For the same compound, the normalized growth (S. cerevisiae deletion strains, locus YDL101C, strain DUN1, active compounds read low) was 0.885 (active), the normalized growth (S. cerevisiae deletion strains, locus YDL134C, strain PPH21, active compounds read low) was 0.816 (active) and the normalized growth (S. cerevisiae deletion strains, locus YDL185W, strain tfp1, active compounds read low) was 0.176 (active). For the same compound, the normalized growth (S. cerevisiae deletion strains, locus YDL192W, strain arf1, active compounds read low) was 0.811 (active), the normalized growth (S. cerevisiae deletion strains, locus YDR101C, strain arx1, active compounds read low) was 0.758 (active) and the normalized growth (S. cerevisiae deletion strains, locus YDR150W, strain NUM1, active compounds read low) was 0.786 (active). The normalized growth (S. cerevisiae deletion strains, locus YDR162C, strain NBP2, active compounds read low) was 0.607 (active), the normalized growth (S. cerevisiae deletion strains, locus YDR318W, strain mcm21, active compounds read low) was 0.686 (active) and the normalized growth (S. cerevisiae deletion strains, locus YDR388W, active compounds read low) was 0.763 (active). For the same compound, the normalized growth (S. cerevisiae deletion strains, locus YDR502C, strain sam2, active compounds read low) was 0.73 (active), the normalized growth (S. cerevisiae deletion strains, locus YEL061C, strain CIN8, active compounds read low) was 0.819 (active) and the normalized growth (S. cerevisiae deletion strains, locus YER110C, active compounds read low) was 0.383 (active). For the same compound, the normalized growth (S. cerevisiae deletion strains, locus YER155C, strain BEM2, active compounds read low) was 0.669 (active), the normalized growth (S. cerevisiae deletion strains, locus YER167W, strain BCK2, active compounds read low) was 0.659 (active) and the normalized growth (S. cerevisiae deletion strains, locus YGL078C, strain dbp3, active compounds read low) was 0.759 (active). The normalized growth (S. cerevisiae deletion strains, locus YGL086W, strain mad1, active compounds read low) was 0.772 (active), the normalized growth (S. cerevisiae deletion strains, locus YGL248W, strain PDE1, active compounds read low) was 0.818 (active) and the normalized growth (S. cerevisiae deletion strains, locus YGR078C, strain PAC10, active compounds read low) was 0.745 (active). For the same compound, the normalized growth (S. cerevisiae deletion strains, locus YGR135W, strain pre9, active compounds read low) was 0.732 (active), the normalized growth (S. cerevisiae deletion strains, locus YGR229C, strain SMI1, active compounds read low) was 0.594 (active) and the normalized growth (S. cerevisiae deletion strains, locus YGR252W, strain gcn5, active compounds read low) was 0.637 (active). The normalized growth (S. cerevisiae deletion strains, locus YHR030C, strain SLT2, active compounds read low) was 0.792 (active) and 0.128 (active), the normalized growth (S. cerevisiae deletion strains, locus YHR079C, strain IRE1 (second series), active compounds read low) was 0.659 (active) and the normalized growth (S. cerevisiae deletion strains, locus YHR079C, strain IRE1, active compounds read low) was 0.111 (active). For the same compound, the normalized growth (S. cerevisiae deletion strains, locus YHR094C, strain hxt1, active compounds read low) was 0.75 (active), the normalized growth (S. cerevisiae deletion strains, locus YHR129C, strain ARP1, active compounds read low) was 0.775 (active) and the normalized growth (S. cerevisiae deletion strains, locus YHR200W, strain rpn10, active compounds read low) was 0.755 (active). The normalized growth (S. cerevisiae deletion strains, locus YIL066C, strain RNR3, active compounds read low) was 0.71 (active), the normalized growth (S. cerevisiae deletion strains, locus YIL073C, strain SPO22, active compounds read low) was 0.801 and the normalized growth (S. cerevisiae deletion strains, locus YIL125W, strain kgd1, active compounds read low) was 0.463 (active). For the same compound, the normalized growth (S. cerevisiae deletion strains, locus YIR030C, strain dcg1, active compounds read low) was 0.688 (active), the normalized growth (S. cerevisiae deletion strains, locus YJL095W, strain BCK1, active compounds read low) was 0.635 (active) and 0.181 (active) and the normalized growth (S. cerevisiae deletion strains, locus YJL134W, strain LCB3, active compounds read low) was 0.835 (active). The normalized growth (S. cerevisiae deletion strains, locus YJL168C, strain set2, active compounds read low) was 0.757 (active), the normalized growth (S. cerevisiae deletion strains, locus YJL187C, strain SWE1 (second series), active compounds read low) was 0.818 (active) and the normalized growth (S. cerevisiae deletion strains, locus YJR043C, strain POL32, active compounds read low) was 0.716 (active). For the same compound, the normalized growth (S. cerevisiae deletion strains, locus YJR066W, strain TOR1, active compounds read low) was 0.00405 (active), the normalized growth (S. cerevisiae deletion strains, locus YJR075W, strain HOC1, active compounds read low) was 0.71 (active) and the normalized growth (S. cerevisiae deletion strains, locus YKL009W, strain mrt4, active compounds read low) was 0.569 (active). The normalized growth (S. cerevisiae deletion strains, locus YKL068W, active compounds read low) was 0.759 (active), the normalized growth (S. cerevisiae deletion strains, locus YKL085W, strain MDH1 (second series), active compounds read low) was 0.647 (active) and the normalized growth (S. cerevisiae deletion strains, locus YKL085W, strain MDH1, active compounds read low) was 0.647 (active). The normalized growth (S. cerevisiae deletion strains, locus YKL190W, strain CNB1, active compounds read low) was 0.811 (active), the normalized growth (S. cerevisiae deletion strains, locus YKR001C, strain vps1, active compounds read low) was 0.3 (active) and the normalized growth (S. cerevisiae deletion strains, locus YLR039C, strain RIC1, active compounds read low) was 0.332 (active). The normalized growth (S. cerevisiae deletion strains, locus YLR058C, strain SHM2, active compounds read low) was 0.801 (active), the normalized growth (S. cerevisiae deletion strains, locus YLR102C, strain apc9, active compounds read low) was 0.739 (active) and the normalized growth (S. cerevisiae deletion strains, locus YLR113W, strain HOG1, active compounds read low) was 0.16 (active). The normalized growth (S. cerevisiae deletion strains, locus YLR262C, strain YPT6, active compounds read low) was 0.365 (active), the normalized growth (S. cerevisiae deletion strains, locus YLR268W, strain sec22, active compounds read low) was 0.718 (active) and the normalized growth (S. cerevisiae deletion strains, locus YLR330W, strain CHS5, active compounds read low) was 0.778 (active). For the same compound, the normalized growth (S. cerevisiae deletion strains, locus YLR342W, strain FKS1 (second series), active compounds read low) was 0.743 (active), the normalized growth (S. cerevisiae deletion strains, locus YLR371W, strain rom2, active compounds read low) was 0.79 (active) and the normalized growth (S. cerevisiae deletion strains, locus YLR418C, strain cdc73, active compounds read low) was 0.41 (active). For the same compound, the normalized growth (S. cerevisiae deletion strains, locus YML016C, strain PPZ1, active compounds read low) was 0.831 (active), the normalized growth (S. cerevisiae deletion strains, locus YML032C, strain rad52, active compounds read low) was 0.709 (active) and the normalized growth (S. cerevisiae deletion strains, locus YML124C, strain tub3, active compounds read low) was 0.739 (active). The normalized growth (S. cerevisiae deletion strains, locus YMR078C, strain ctf18, active compounds read low) was 0.554 (active), the normalized growth (S. cerevisiae deletion strains, locus YMR223W, strain ubp8, active compounds read low) was 0.73 (active) and the normalized growth (S. cerevisiae deletion strains, locus YMR263W, strain SAP30, active compounds read low) was 0.773 (active). The normalized growth (S. cerevisiae deletion strains, locus YMR307W, strain GAS1, active compounds read low) was 0.391 (active), the normalized growth (S. cerevisiae deletion strains, locus YNL067W, strain RPL9B, active compounds read low) was 0.791 (active) and the normalized growth (S. cerevisiae deletion strains, locus YNL128W, strain TEP1, active compounds read low) was 0.878. The normalized growth (S. cerevisiae deletion strains, locus YNL153C, strain GIM3, active compounds read low) was 0.85 (active), the normalized growth (S. cerevisiae deletion strains, locus YNL183C, strain NPR1, active compounds read low) was -0.00166 (active) and the normalized growth (S. cerevisiae deletion strains, locus YNL233W, strain BNI4, active compounds read low) was 0.782 (active). For the same compound, the normalized growth (S. cerevisiae deletion strains, locus YNL250W, strain rad50, active compounds read low) was 0.585 (active), the normalized growth (S. cerevisiae deletion strains, locus YNL271C, strain bni1, active compounds read low) was 0.7 (active) and the normalized growth (S. cerevisiae deletion strains, locus YNL298W, strain CLA4, active compounds read low) was 0.679 (active). The normalized growth (S. cerevisiae deletion strains, locus YNL307C, strain MCK1, active compounds read low) was 0.226 (active), the normalized growth (S. cerevisiae deletion strains, locus YNL322C, strain KRE1, active compounds read low) was 0.826 (active) and the normalized growth (S. cerevisiae deletion strains, locus YNR052C, strain pop2, active compounds read low) was 0.802 (active). The normalized growth (S. cerevisiae deletion strains, locus YOL006C, strain TOP1, active compounds read low) was 0.739, the normalized growth (S. cerevisiae deletion strains, locus YOL012C, strain htz1) was 0.527 and the normalized growth (S. cerevisiae deletion strains, locus YOL147C, strain pex11, active compounds read low) was 0.603 (active). For the same compound, the normalized growth (S. cerevisiae deletion strains, locus YOR061W, strain CKA2, active compounds read low) was 0.826 (active), the normalized growth (S. cerevisiae deletion strains, locus YOR069W, strain VPS5, active compounds read low) was 0.849 (active) and the normalized growth (S. cerevisiae deletion strains, locus YOR136W, strain idh2, active compounds read low) was 0.828 (active). The normalized growth (S. cerevisiae deletion strains, locus YOR144C, strain elg1, active compounds read low) was 0.756 (active), the normalized growth (S. cerevisiae deletion strains, locus YOR184W, strain ser1, active compounds read low) was 0.584 (active) and the normalized growth (S. cerevisiae deletion strains, locus YOR231W, strain MKK1, active compounds read low) was 0.106 (active). For the same compound, the normalized growth (S. cerevisiae deletion strains, locus YOR316C, strain cot1, active compounds read low) was 0.688 (active), the normalized growth (S. cerevisiae deletion strains, locus YPL055C, strain LGE1, active compounds read low) was 0.732 (active) and the normalized growth [1] was 0.819 (active). For the same compound, the normalized growth (S. cerevisiae deletion strains, locus YPL256C, strain CLN2, active compounds read low) was 0.113 (active), the normalized growth (S. cerevisiae deletion strains, locus YPR119W, strain clb2, active compounds read low) was 0.691 (active) and the normalized growth (S. cerevisiae deletion strains, locus YPR141C, strain kar3, active compounds read low) was 0.724 (active). For the same compound, the normalized growth (S. cerevisiae deletion strains, locus YPR163C, strain tif3, active compounds read low) was 0.562 (active), the normalized growth (S. cerevisiae deletion strains, locus YPR167C, strain met16, active compounds read low) was 0.731 (active) and the normalized growth (S. cerevisiae deletion strains, strain wtn01, active compounds read low) was 0.732 (active). For the same compound, the normalized growth (S. cerevisiae strains, strain wild type, active compounds read low) was 0.809 (active).

For NC(=O)COc1c(F)cc(SCCNS(=O)(=O)c2ccccc2)cc1F, the normalized growth (S. cerevisiae deletion strains, locus YAL040C, strain CLN3, active compounds read low) was 1.03, the normalized growth (S. cerevisiae deletion strains, locus YCL061C, strain MRC1 (second series), active compounds read low) was 1 and the normalized growth (S. cerevisiae deletion strains, locus YDR363W, strain ESC2, active compounds read low) was 0.968. It also gave a normalized growth (S. cerevisiae deletion strains, locus YER002W, strain NOP16, active compounds read low) of 0.97, a normalized growth (S. cerevisiae deletion strains, locus YNL175C, strain NOP13, active compounds read low) of 0.977 and a normalized growth (S. cerevisiae deletion strains, locus YNL197C, strain WHI3, active compounds read low) of 0.975. It also gave a normalized growth (S. cerevisiae deletion strains, locus YNL224C, strain SQS1, active compounds read low) of 0.983, a normalized growth (S. cerevisiae deletion strains, locus YOR083W, strain WHI5 (second series), active compounds read low) of 0.998 and a normalized growth [1] of 0.996.
